In the supplement of paper PMC9135407:
“And” between values parts separate entries of the source, which are not always exact repeats. Identical values can stand only once. Counter-ions that a name gives are not always drawn. About 620 (11%) of roughly 5,800 compounds showed activity. What follows is part of a selection rich in actives, with near analogues and random picks from the rest. A number with no mark means an inactive call.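 The calls were made as follows: active = score above a cut-off or among the top three wells of a plate; in these data no inactive exceeds 0.85.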

Tested on: primary human hepatic stellate cells (donor 1)
Assay: scaled lipid accumulation score (0 = DMSO-like, 1 = nortriptyline-like); higher = stronger HSC inactivation (lipid re-accumulation), active = hit call of the paper
Conditions: 48 h
[1] = library stock concentration: 1 mM
[2] = library stock concentration: 10 mM
[3] = library stock concentration: 3.33 mM

## CCCCCC(O)C=CC1C(O)CC(O)C1CC=CCCCC(=O)OC (stereo not drawn) [Prostaglandin F2.alpha. methyl ester]
[1]
  scaled lipid accumulation score: ≤ 0

## Nc1ncnc2c1nc(Br)n2[C@@H]1O[C@@H]2COP(=O)(O)O[C@H]2[C@H]1O [8-Bromo-cAMP]
Library stock concentration: 12.3 mM
  scaled lipid accumulation score: 0.137

## Nc1ncnc2c1nc(Br)n2[C@@H]1O[C@@H]2COP(=O)(O)O[C@H]2[C@H]1O [8-Bromo-cAMP, sodium salt]
[2]
  scaled lipid accumulation score: ≤ -0.006

## CC(NC(=O)c1ccccc1/N=C/c1c(O)ccc2ccccc12)c1ccccc1 (stereo unspecified) [Sirtinol]
[3]
  scaled lipid accumulation score: 0.008
[2]
  scaled lipid accumulation score: 0.024 and ≤ -0.001

## CCCCCCCCCCCCCCCCOC[C@H](COP(=O)([O-])OCC[N+](C)(C)C)OC [2-O-methyl PAF C-16]
[1]
  scaled lipid accumulation score: ≤ 0

## CCCCC[C@H](O)/C=C/[C@H]1CC[C@H](O)[C@@H]1C/C=C\CCCC(=O)O [11-deoxy Prostaglandin F2.alpha.]
[1]
  scaled lipid accumulation score: ≤ 0

## CCCCCCC(=O)SC[C@H](COP(=O)([O-])OCC[N+](C)(C)C)SC(=O)CCCCCC [1,2-bis(heptanoylthio) Glycerophosphocholine]
[1]
  scaled lipid accumulation score: ≤ 0

## CNC(=O)[C@H](Cc1c[nH]c2ccccc12)NC(=O)[C@@H](CC(=O)NO)CC(C)C [Ilomastat (GM6001, Galardin)]
[3]
  scaled lipid accumulation score: ≤ -0.009
[2]
  scaled lipid accumulation score: ≤ 0

## CNC(=O)[C@H](Cc1c[nH]c2ccccc12)NC(=O)[C@@H](CC(=O)NO)CC(C)C
Library stock concentration: 12.9 mM
  scaled lipid accumulation score: ≤ -0.009

## NC(=O)N1c2ccccc2CC(O)c2ccccc21 (stereo unspecified) [Licarbazepine]
[2]
  scaled lipid accumulation score: 0.008

## O=c1c(O)c(-c2ccc(O)c(O)c2)oc2cc(O)c(O)c(O)c12 [Quercetagetin]
[3]
  scaled lipid accumulation score: ≤ 0

## O=C(O)C(Cc1c[nH]c2ccccc12)N1C(=O)c2ccccc2C1=O (stereo unspecified)
Library stock concentration: 80 uM
  scaled lipid accumulation score: ≤ 0
Library stock concentration: 400 uM
  scaled lipid accumulation score: ≤ 0
Library stock concentration: 2 mM
  scaled lipid accumulation score: ≤ 0
[3]
  scaled lipid accumulation score: ≤ 0
[2]
  scaled lipid accumulation score: 0.017 and ≤ 0

## C#CCOc1ccccc1CCCCCC(=O)NS(C)(=O)=O
[1]
  scaled lipid accumulation score: 0.013

## O=C1CCc2ccc(OCCCCN3CCN(c4cccc(Cl)c4Cl)CC3)cc2N1 [Aripiprazole]
[3]
  scaled lipid accumulation score: ≤ 0
Library stock concentration: 4.5 mM
  scaled lipid accumulation score: 0.238 and 0.464
[2]
  scaled lipid accumulation score: 0.827

## O=C1CCc2cc(OCCCCc3nnnn3C3CCCCC3)ccc2N1 [Cilostazol]
  scaled lipid accumulation score: ≤ 0
[3]
  scaled lipid accumulation score: ≤ 0
Library stock concentration: 5.4 mM
  scaled lipid accumulation score: ≤ 0

## O=C1CCc2ccc(OCCCCN3CCN(c4cccc(Cl)c4Cl)CC3)cc2N1
[2]
  scaled lipid accumulation score: 0.964 (active)

## Cn1sc(=O)n(Cc2ccccc2)c1=O [GSK-3b Inhibitor I]
[3]
  scaled lipid accumulation score: ≤ 0

## Cc1ccc(NC2=CC(=O)c3sc(C)nc3C2=O)cc1 [Cdk4 Inhibitor III]
[3]
  scaled lipid accumulation score: 0.942 (active)

## Cc1ccc(NC2=CC(=O)c3sc(C)nc3C2=O)cc1 [Ryuvidine]
[2]
  scaled lipid accumulation score: 0.904 (active)

## O=C(O)[C@]1(Cc2cccc(Nc3nccs3)n2)CC[C@@H](Oc2cccc(Cl)c2F)CC1
[3]
  scaled lipid accumulation score: ≤ 0
[2]
  scaled lipid accumulation score: 0.039

## CCC[C@H](NC(=O)[C@@H]1[C@H]2CCC[C@H]2CN1C(=O)[C@@H](NC(=O)[C@@H](NC(=O)c1cnccn1)C1CCCCC1)C(C)(C)C)C(=O)C(=O)NC1CC1 [Telaprevir (VX-950)]
[3]
  scaled lipid accumulation score: ≤ 0
[2]
  scaled lipid accumulation score: ≤ 0

## CCCCCCCCCCCCCCCCOC[C@H](COP(=O)([O-])OCC[N+](C)(C)C)OC(=O)NC [Methylcarbamyl PAF C-16]
[1]
  scaled lipid accumulation score: ≤ 0

## O=C(O)CCC/C=C\C[C@H]1[C@@H](/C=C/[C@@H](O)CCc2ccccc2)[C@H](O)C[C@@H]1O [8-iso-17-phenyl trinor Prostaglandin F2.alpha.]
[1]
  scaled lipid accumulation score: ≤ 0

## O=C1CC2(CCCC2)CC(=O)N1CCCCNCC1COc2ccccc2O1 (stereo unspecified)
[2]
  scaled lipid accumulation score: 0.376

## Cl.O=C(NCCCN1CCCCCC1)C(c1ccccc1)C1CCCCC1 (stereo unspecified)
[2]
  scaled lipid accumulation score: 0.897 (active)

## CNC(C)C(=O)NC(C(=O)N1CCCC1C(=O)NC(C(=O)NCCCCCCNC(=O)C(NC(=O)C1CCCN1C(=O)C(NC(=O)C(C)NC)C1CCCCC1)C(c1ccccc1)c1ccccc1)C(c1ccccc1)c1ccccc1)C1CCCCC1 (stereo unspecified)
[3]
  scaled lipid accumulation score: 0.26
[2]
  scaled lipid accumulation score: 0.061

## CCN(CC)CCOC(=O)C(c1ccccc1)C1CCCCC1 (stereo unspecified) [Drofenine hydrochloride]
  scaled lipid accumulation score: 0.317
[2]
  scaled lipid accumulation score: 0.335

## CN1CC(O)C(O)C(O)C1CO (stereo unspecified) [N-Methyl-1-deoxynojirimycin]
[2]
  scaled lipid accumulation score: ≤ -0.07

## Cc1[nH]nc2ccc(-c3cncc(OC[C@@H](N)Cc4ccccc4)c3)cc12
[2]
  scaled lipid accumulation score: 0.795

## Cc1n[nH]c2ccc(-c3cncc(OC[C@@H](N)Cc4ccccc4)c3)cc12
[3]
  scaled lipid accumulation score: 1.24 (active)

## O=c1cnn([C@@H]2O[C@H](CO)[C@@H](O)[C@H]2O)c(=O)[nH]1
[2]
  scaled lipid accumulation score: ≤ 0

## CNCCC(Oc1ccc(C(F)(F)F)cc1)c1ccccc1.Cl (stereo unspecified) [Fluoxetine]
Library stock concentration: 5.8 mM
  scaled lipid accumulation score: 0.96 (active)

## CNCCC(Oc1ccc(C(F)(F)F)cc1)c1ccccc1.Cl (stereo unspecified) [Fluoxetine HCl]
[3]
  scaled lipid accumulation score: 0.709 (active)
[2]
  scaled lipid accumulation score: 1.02 (active)

## CNCCC(Oc1ccc(C(F)(F)F)cc1)c1ccccc1.Cl (stereo unspecified)
[2]
  scaled lipid accumulation score: 0.914 (active)

## CNCCC(Oc1ccc(C(F)(F)F)cc1)c1ccccc1.Cl (stereo unspecified) [Fluoxetine hydrochloride]
[2]
  scaled lipid accumulation score: 1.57 (active)

## CCCCCCCCCCCCCCCC(=O)N[C@H](C)CO [R-Palmitoyl-(1-methyl) Ethanolamide]
[1]
  scaled lipid accumulation score: 0.031

## CCCCC[C@H](O)/C=C/[C@H]1[C@@H](O)CC(=O)[C@@H]1CCCCCCC(=O)O [11.beta.-Prostaglandin E1]
[1]
  scaled lipid accumulation score: ≤ 0

## COc1ccnc2[nH]cc(C(=O)C(=O)N3CCN(C(=O)c4ccccc4)C[C@H]3C)c12
[3]
  scaled lipid accumulation score: ≤ 0
[2]
  scaled lipid accumulation score: 0.019

## O=C(O)c1ccc(N2C(=O)C(=Cc3ccc(-c4ccc([N+](=O)[O-])cc4)o3)C=C2c2ccccc2)cc1
[3]
  scaled lipid accumulation score: 0.129
[2]
  scaled lipid accumulation score: 0.284
